# Data: PubChem BioAssay AID371 (SRMLSC, 2006)
# Among all 3,300 compounds or so, about 280 (8.5%) were called active. This excerpt belongs to a sample that is enriched for actives. Values without a mark were called inactive.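 Rule for the calls: active = mean growth inhibition over the two runs of 50% or more; inactive = mean growth inhibition under 50%.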
# Experiment: A549 NSCLC cell proliferation inhibitors – ATP luminescence, human non-small cell lung line, primary screen (AID 371);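 note: compound exposure lasted 72 h before the ATP read; 0% = untreated cell signal and 100% = no luminescence left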
# Details: at 10 µM, active compounds read high
row,SMILES,growth inhibition
1,CCOCCSc1nc2c(c(=O)[nH]c(=O)n2C)n1CCCc1ccccc1,20.2%
2,N#Cc1c(N2CCOCC2)nc(N2CCCCC2)c2c1CCN(C1CCCCC1)C2,23.2%
3,COC(=O)CSc1nc(-c2cccs2)ccc1C#N,14.7%
4,CC1(C)Cc2c(C#N)c(NCCN3CCOCC3)nc(-c3ccco3)c2CO1,3.05%
5,CC(O)(C#CCN1CCOCC1)c1ccccc1 (stereo unspecified),2.79%
6,COC(=O)c1ccc(Cn2nnc3c(sc4nc(N5CCOCC5)c5c(c43)CCCC5)c2=O)o1,3.34%
7,Cc1cccc(C)c1NC(=O)C1CCCCN1C (stereo unspecified),-1.85%
8,O=C(O)C(O)c1ccco1 (stereo unspecified),3.07%
9,COc1ccc(CCn2c(=N)c(C(=O)NCc3ccco3)cc3c(=O)n4ccccc4nc32)cc1OC,48.2%
10,CC1(C)Cc2c(sc3c4nnnn4c4nnnn4c23)CO1,62.4% (active)
11,OC(CNCCCN1CCCCC1)COc1ccccc1 (stereo unspecified),4.57%
12,C=CCNc1nc(N2CCOCC2)c(C#N)c2c1CN(C)CC2,2.03%
13,N#CC1=C(SCc2ccccc2)NC2=C(C(=O)CCC2)C1c1ccc2c(c1)OCO2 (stereo unspecified),35.2%
14,C=CCc1cccc(/C=N/c2ncn[nH]2)c1O,0.97%
15,CCOC(=O)CCNc1n[nH]c(=O)[nH]c1=O,4.05%
16,COCCNc1ncnc2c1cnn2-c1ccc(Cl)cc1,26.1%
17,COc1cc(/C=C/C(=O)CC(=O)/C=C/c2ccc(O)c(OC)c2)ccc1O,75.3% (active)
18,N#Cc1nc(-c2cccs2)oc1NCc1ccc2c(c1)OCO2,51.8% (active)
19,Cc1ccccc1N1C(=O)CC(Sc2nnc(-c3ccccc3)o2)C1=O (stereo unspecified),56.6% (active)
20,Cc1cccn2c(=O)c3cc(C(N)=S)c(=N)n(CCCOC(C)C)c3nc12,51.3% (active)
21,Cn1c(=O)c2c(nc(NCCCO)n2Cc2cccc(C(F)(F)F)c2)n(C)c1=O,29.2%

row,SMILES,growth inhibition
1,O=C(NC1CCCCC1)N1CCSC1=Nc1ccccc1,83.3% (active)
2,CC(=O)N(Cc1ccccc1)c1ccc(C(=O)O)cc1,-0.07%
3,CCOC(=O)CSc1nc(N2CCOCC2)c2c(c1C#N)CC(C)(C)N(C)C2,13.9%
4,N#Cc1nc(-c2cccs2)oc1NCc1ccccc1,37.1%
5,N#CC1=C(N)C(C#N)(C#N)[C@H](c2ccncc2)[C@H]2CN(C(=O)OCc3ccccc3)CC=C12,57.7% (active)
6,CN1CCN(c2nc3c(c(=O)n(C)c(=O)n3C)n2Cc2cccc3ccccc23)CC1,-7.28%
7,COc1cccc(N2CCN(c3ncnc4c3[nH]c3ccccc34)CC2C)c1 (stereo unspecified),91.9% (active)
8,CCOC(=O)c1ccc(CSc2ncn[nH]2)o1,-2.33%
9,CCOC(=O)C1CCN(c2nc3ccccc3nc2C(C#N)C(=O)OCCOC)CC1 (stereo unspecified),13.4%
10,c1ccc(N2CCN(c3nc(NCc4ccco4)c4ccccc4n3)CC2)cc1,90.4% (active)
11,COc1ccc(OC)c(C2=Nn3c(nnc3C3CCCCC3)SC2)c1,47.4%
12,COCCc1ccc(OCC(O)CNC(C)C)cc1 (stereo unspecified),1.47%
13,c1ccc(-c2nn3c(C4CCCCC4)nnc3s2)cc1,5.6%
14,O=C(O)CCCC(=O)N1CCN(C(c2ccccc2)c2ccccc2)CC1,0.62%
15,CC(NC(=O)Nc1nnc(C(F)(F)F)s1)(C(F)(F)F)C(F)(F)F,11.8%
16,CC(C)Cn1cnc2c(c1=O)c1nc3ccccc3nc1n2Cc1ccc2c(c1)OCO2,12.6%
17,COc1ccc(C(=O)Cn2c(N3CCCCC3)nc3c2c(=O)n(C)c(=O)n3C)cc1OC,8.72%
18,O=C1CCCN1c1ccc(S(=O)(=O)NCc2ccco2)cc1,0.41%
19,CC1(C)C2CCC1(C)C(NC(=O)CCN1CCCCC1)C2 (stereo unspecified),7.81%
20,CCNc1nc(NC(C)C)nc(N(C#N)C(C)C(=O)N(C)C)n1 (stereo unspecified),2.18%
21,O=C(NCCCN1CCOCC1)C1(c2ccccc2)CCOCC1,2.07%

row,SMILES,growth inhibition
1,COc1ccc(/C(O)=C2/C(=O)C(=O)N(CCN3CCOCC3)C2c2ccccn2)cc1 (stereo unspecified),7.6%
2,Cc1ccsc1C1NC(=O)c2c(sc3c2CCCC3)N1 (stereo unspecified),45.3%
3,N/C(CCCN1CCCCC1)=N/O,-8.24%
4,CCOC(=O)C1=Nc2ccccc2C1=[N+]=[N-],61.3% (active)
5,CC(C)OC(=O)C(C#N)c1nc2ccccc2nc1N1CCCC1 (stereo unspecified),18.3%
6,CNCCC(Oc1ccc(C(F)(F)F)cc1)c1ccccc1 (stereo unspecified),91.3% (active)
7,CN(C)CCCOC(=O)C1c2ccccc2Oc2ccccc21,8.41%
8,Cc1cccc(N2CC(=O)N(c3cccc(C)c3)CC2=O)c1,3.38%
9,CC(NC(=O)Nc1ncccn1)(C(F)(F)F)C(F)(F)F,0.51%
10,O=C(NCCO)C1(c2ccccc2)CCCC1,0.3%
11,CCc1[nH]c(=O)c(C#N)c2c1CCCC2,2.12%
12,Cc1ccnc(N2CCN(c3c4c(c(C#N)c5nc6ccccc6n35)CCC4)CC2)c1,7.43%
13,CCOC(=O)C1CCN(c2ncnc3c2cnn3-c2ccc(OC)cc2)CC1,4.94%
14,CCCCOc1ccc(CN(C)c2ncnc(N)n2)cc1,51.9% (active)
15,c1cncc(Oc2cccc(Oc3cccnc3)c2)c1,20.7%
16,Clc1ccc(COc2ccccn2)c(Cl)c1,1.66%
17,Cn1c(OCc2ccc3c(c2)OCO3)nc2c1c(=O)n(Cc1cccc(Cl)c1)c(=O)n2C,-0.73%
18,Cn1c(=O)c2c(nc(NCc3ccco3)n2CCc2ccccc2)n(C)c1=O,34.5%
19,Cc1cccc(C)c1OCC(=O)Nc1cccc(-c2nnc(-c3ccccc3)o2)c1,53% (active)
